Screening data as filed in PubChem.
Only some compounds are listed: those with a hit (about 18% of all), similar ones and a draw of the others.
TDP1 inh: TDP1 (human) enzyme inhibition; Q9NUW8; recombinant TDP1, AlphaScreen DNA substrate cleavage; Potency, µM (series often up to 130 µM), for the others: top-dose activity change, negative = inhibition, hits mostly inhibitors; hit rate 0.28% among 350,000; also: potency is read from the fitted curve at half-maximal effect; % is scaled to controls: 0 for no effect and ±100 for the full control effect; nearly all actives have a fitted effect of over 40% in size
Target sequence (Q9NUW8 whole entry, looked up): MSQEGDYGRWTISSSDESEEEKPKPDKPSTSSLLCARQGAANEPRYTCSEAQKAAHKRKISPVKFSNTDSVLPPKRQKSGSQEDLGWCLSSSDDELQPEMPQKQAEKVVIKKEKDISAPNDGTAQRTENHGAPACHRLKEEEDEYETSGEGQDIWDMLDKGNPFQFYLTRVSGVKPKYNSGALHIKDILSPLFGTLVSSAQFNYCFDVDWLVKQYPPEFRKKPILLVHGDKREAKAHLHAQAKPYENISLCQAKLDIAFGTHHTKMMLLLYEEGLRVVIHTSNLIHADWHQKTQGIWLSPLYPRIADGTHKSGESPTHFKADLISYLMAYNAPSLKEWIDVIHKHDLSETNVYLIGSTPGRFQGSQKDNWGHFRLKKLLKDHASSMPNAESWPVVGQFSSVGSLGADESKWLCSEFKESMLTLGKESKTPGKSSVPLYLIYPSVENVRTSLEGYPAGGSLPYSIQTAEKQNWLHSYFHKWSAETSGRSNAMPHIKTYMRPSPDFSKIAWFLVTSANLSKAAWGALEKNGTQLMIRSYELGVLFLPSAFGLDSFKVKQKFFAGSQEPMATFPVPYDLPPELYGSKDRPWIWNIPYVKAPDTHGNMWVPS
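Steps: enzyme plus compound, 15 min RT; add biotin/phosphotyrosine-FITC oligonucleotide (15 nM final), react 5 min; add donor/acceptor beads (10 ug/ml final), 10 min; read AlphaScreen. Tdp1 at 1 nM final.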
IL-1B inflam inh: inhibitors of inflammasome signaling (IL-1 beta secretion) | THP-1 LPS/ATP IL-1B secretion, AlphaLISA, 16 h; hits give low values | activity change, % at 57.5 µM | hit rate 4.7% among 360,000; in the data active = activity change below about -50%; inconclusive = mostly about -30% to -49%; also: % is scaled to controls: 0 for no effect and ±100 for the full control effect
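Secreted IL-1B measured by AlphaLISA bead assay after 16 h compound exposure of THP-1 cells; compounds (final up to 57.5 uM) added 1 h before LPS (250 ng/mL) and ATP (1.25 mM) stimulation; lower signal means less secretion.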
TDP1 cell CPT: DT40-hTDP1 cell growth loss with CPT | hit rate 12% among 420,000 | chicken DT40 Tdp1-/-;hTDP1 cells + 20 nM CPT, ATP luminescence, 48 h | Potency, µM (series often up to 46.2 µM), for the others: top-dose activity change, negative = growth inhibition, usual class: inhibitors | AID 686979; also: potency is read from the fitted curve at half-maximal effect; % is scaled to controls: 0 for no effect and ±100 for the full control effect; nearly all actives have a fitted effect of over 55% in size
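Chicken DT40 Tdp1-/- cells stably complemented with human TDP1 were seeded at 400 cells/well in medium containing 20 nM camptothecin, exposed to pin-transferred compounds, and grown at 37 °C for at least 48 hr. Viability was read as ATP luminescence.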
HepG2 viability: counter-screen for TGF-b inhibitors: cytotoxicity in HepG2 cells; HepG2 CAGA-GFP viability, ATP luminescence, 18 h; Potency, µM (titrated, usually from 46.1 µM), inactives show at the top dose activity change, negative = cytotoxicity, actives largely listed as cytotoxic; hit rate 0.76% among 410,000; also: potency is read from the fitted curve at half-maximal effect
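CellTiter-Glo luminescence gave cytotoxicity after 18 hours at 37 degrees C. The cells were HepG2 CAGA-GFP in 1% FBS DMEM, stimulated with 500 pg/mL TGF-beta after compound addition. %Activity was normalised to no-cell wells (complete cell-killing) and DMSO (no toxicity), and curves were fitted and classified.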
TGFb inhibitor: inhibitors of TGF-b signaling; HepG2 CAGA-GFP TGF-b/SMAD3 reporter, GFP fluorescence, 18 h; TGF-beta stimulated, 500 pg/mL final; Potency, µM (highest dose often 46.1 µM), inactives show top-dose activity, negative = inhibition, actives largely listed as inhibitors; hit rate 1.2% among 410,000; also: potency is read from the fitted curve at half-maximal effect; % is scaled to controls: 0 for no effect and ±100 for the full control effect; nearly all actives have a fitted effect of over 65% in size
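TGF-beta reporter screen: HEPG2 CAGA-GFP, 1% FBS, 500 pg/mL TGF-beta final, 18 h; per-cell GFP summed per well; curves fitted and categorized by class.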
DT40 TDP1 no CPT: qHTS for Inhibitors of human tyrosyl-DNA phosphodiesterase 1 (TDP1): qHTS in cells in absence of CPT; DT40 Tdp1-/- hTDP1 cells, no CPT, ATP luminescence, 48 h; hit rate 15% among 420,000; Potency, µM (series often up to 46.2 µM), for inactives: at the highest dose activity change, negative = growth inhibition, actives largely listed as inhibitors; also: potency is read from the fitted curve at half-maximal effect; % is scaled to controls: 0 for no effect and ±100 for the full control effect; nearly all actives have a fitted effect of over 55% in size
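Cells were dispensed at 400 per well, compounds added by pin tool, plates incubated ≥48 hr at 37 °C, then CellTiter-Glo added for 30 min at room temperature before luminescence reading. Line: DT40 Tdp1-/- complemented with hTDP1; camptothecin omitted.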
* = called active by the depositor; [ ] = dose if it differs, or a comment. Unless noted, calls follow the shape of the dose curve; as a rule, active = well fitted curve in the direction sought with a large enough effect; inconclusive = small, poorly fitted or top-dose-only effect, or another doubt; inactive = no such curve, though single readings can be large; an effect the other way counts as inactive or inconclusive.

What do the screens show for `O=C(COc1ccccc1Cl)N1CCN(CCc2ccccn2)CC1`?
TDP1 inh: 4%; TDP1 cell CPT: -1%; HepG2 viability: 2%; TGFb inhibitor: 12%; DT40 TDP1 no CPT: -5%

How did O=C(N[C@H]1N=C(c2ccccc2F)c2cccc3c2N(CC3)C1=O)c1cc2ccccc2[nH]1 do in these assays?
TDP1 cell CPT: 3%; DT40 TDP1 no CPT: -20%

What do the screens show for `O=C(c1ccc(Cl)cc1)c1cn(Cc2ccccc2)c2cc3c(cc2c1=O)OCCO3`?
TDP1 inh: 10%; TDP1 cell CPT: inconclusive; HepG2 viability: -12%; TGFb inhibitor: -13%; DT40 TDP1 no CPT: 23µM*

Results for CC(=O)Nc1cccc(-c2ccnc3c2CC(C(=O)NCc2ccco2)O3)c1 (stereo unspecified) ?
IL-1B inflam inh: 23; TDP1 cell CPT: 1.8µM*; HepG2 viability: 2%; TGFb inhibitor: 3%; DT40 TDP1 no CPT: 1.6µM*

What do the screens show for `O=C(NCc1ccccc1)N1CCc2c(sc3c2CCCC3)C1c1ccccc1` (stereo unspecified)?
TDP1 inh: -9%; TDP1 cell CPT: inconclusive; HepG2 viability: -16%; TGFb inhibitor: 6%; DT40 TDP1 no CPT: 16µM*

Results for O=C1CC(c2ccc(C(F)(F)F)cc2)c2c(c3ccccc3oc2=O)O1 (stereo unspecified) ?
TDP1 inh: 9%; TDP1 cell CPT: 19%; HepG2 viability: -16%; TGFb inhibitor: 2%; DT40 TDP1 no CPT: -2%

Results for Cc1oc(-c2ccc(Cl)cc2)nc1CN1CCC(C(=O)NCCCN2CCN(c3cccc(Cl)c3)CC2)CC1 ?
TDP1 inh: 8%; TDP1 cell CPT: 5.2µM*; HepG2 viability: -23%; TGFb inhibitor: 16µM*; DT40 TDP1 no CPT: 2.6µM*

What do the screens show for `Cc1c(C(=O)N2CCC3(CC2)OCCO3)sc2ncnc(N3CCc4ccccc4C3)c12`?
TDP1 inh: 2%; IL-1B inflam inh: -14; TDP1 cell CPT: 16µM*; HepG2 viability: -17%; TGFb inhibitor: -7%; DT40 TDP1 no CPT: 23µM*

What do the screens show for `O=C(Nc1ccc2c(c1)OCO2)c1cccn(Cc2cccc([N+](=O)[O-])c2)c1=O`?
TDP1 inh: -3%; TDP1 cell CPT: -10%; HepG2 viability: -5%; TGFb inhibitor: -6%; DT40 TDP1 no CPT: -24%

How did Cc1cc(=O)oc2cc(Oc3ccc([N+](=O)[O-])cc3C(F)(F)F)ccc12 do in these assays?
IL-1B inflam inh: -5; TDP1 cell CPT: inconclusive; HepG2 viability: -33%; TGFb inhibitor: -15%; DT40 TDP1 no CPT: inconclusive

What do the screens show for `CC(=O)OC1(c2ccccc2)CCN(C)CC1(C)C` (stereo unspecified)?
TDP1 inh: 6%; IL-1B inflam inh: 11; TDP1 cell CPT: 1%; HepG2 viability: 0%; TGFb inhibitor: 5%; DT40 TDP1 no CPT: 2%

What do the screens show for `Cc1ccc(S(=O)(=O)Oc2ccccc2C=C2C(=O)NC(=O)NC2=O)cc1`?
IL-1B inflam inh: -55*; TDP1 cell CPT: -10%; HepG2 viability: -13%; TGFb inhibitor: 1%; DT40 TDP1 no CPT: -13%

Results for O=[N+]([O-])O[C@H]1CO[C@H]2[C@H]1OC[C@@H]2O[N+](=O)[O-] ?
TDP1 inh: 3%[56.1 µM]

Results for O=C(/C=C\c1ccc(Cl)cc1)N[C@@]12CCC(=O)[C@@H]3Oc4c(O)ccc5c4[C@@]31CCN(CC1CC1)[C@@H]2C5 ?
TDP1 inh: 4%; TDP1 cell CPT: inconclusive; DT40 TDP1 no CPT: inconclusive

What do the screens show for `CCCCNC(=O)C1CCCN(Cc2nc(-c3ccc(Cl)cc3)oc2C)C1` (stereo unspecified)?
TDP1 inh: 6%; TDP1 cell CPT: 6.5µM*; HepG2 viability: -25%; TGFb inhibitor: inconclusive; DT40 TDP1 no CPT: 4.1µM*

What do the screens show for `COC(=O)C1=C(c2ccc(OCc3ccccc3)cc2)C[C@@H]2CC[C@H]1N2C(=O)NCc1ccccc1C(F)(F)F`?
IL-1B inflam inh: -3; TDP1 cell CPT: 16µM*; HepG2 viability: -18%; TGFb inhibitor: -12%; DT40 TDP1 no CPT: 12µM*

What do the screens show for `COc1cc(-n2c(=S)[nH]c3ccccc3c2=O)c(Cl)cc1Cl`?
TDP1 inh: 7%; IL-1B inflam inh: 0; TDP1 cell CPT: inconclusive; HepG2 viability: -6%; TGFb inhibitor: inconclusive; DT40 TDP1 no CPT: 26µM*

Results for O=C1OC(=O)C2C1[C@@H]1CC[C@H]2O1 (stereo partly specified) ?
TDP1 inh: -9%; IL-1B inflam inh: 18; TDP1 cell CPT: 17%; HepG2 viability: 6%; TGFb inhibitor: 10%; DT40 TDP1 no CPT: 5%

What do the screens show for `O=C1CCN(C(=O)CNC(=O)Cc2ccccc2)CC1`?
TDP1 inh: 0%; IL-1B inflam inh: 16; TDP1 cell CPT: 17%; HepG2 viability: 10%; TGFb inhibitor: 2%; DT40 TDP1 no CPT: 1%

What do the screens show for `Cc1cc(N2C(=O)CC(N3CCC(n4c(=O)[nH]c5ccccc54)CC3)C2=O)no1` (stereo unspecified)?
TDP1 inh: 5%; IL-1B inflam inh: 0; TDP1 cell CPT: inconclusive; HepG2 viability: 18%; TGFb inhibitor: 31%; DT40 TDP1 no CPT: inconclusive

Results for CCCc1c(-c2ccccc2F)ncn1CCc1ccccc1OC ?
IL-1B inflam inh: -70*; TDP1 cell CPT: 3.7µM*; DT40 TDP1 no CPT: 2.6µM*

Results for O=c1n(Cl)c(=O)n(Cl)c(=O)n1Cl ?
TDP1 inh: 9%; TDP1 cell CPT: 7%; DT40 TDP1 no CPT: 3%

How did O=P1(Oc2ccccc2)C[C@@H](O)[C@@H](O)[C@H](COCc2ccccc2)O1 (stereo partly specified) do in these assays?
IL-1B inflam inh: 0; TDP1 cell CPT: -9%; HepG2 viability: 3%; TGFb inhibitor: 5%; DT40 TDP1 no CPT: -9%

What do the screens show for `CCOC(=O)c1cnc2c(ccc3ccccc32)c1Nc1ccc(N(C)C)cc1`?
TDP1 cell CPT: 15µM*; HepG2 viability: 2%; TGFb inhibitor: 26%; DT40 TDP1 no CPT: inconclusive

How did COC(=O)C1=C(c2cc3ccccc3o2)C[C@@H]2CC[C@H]1N2C(=O)NCc1ccc(F)cc1 do in these assays?
IL-1B inflam inh: -14; TDP1 cell CPT: inconclusive; HepG2 viability: -23%; TGFb inhibitor: inconclusive

How did O=C1CN=C(c2ccccc2)c2ccccc2N1Cc1ccc(C(F)(F)F)cc1 do in these assays?
TDP1 inh: 3%; IL-1B inflam inh: 5; TDP1 cell CPT: 22µM*; HepG2 viability: -25%; TGFb inhibitor: inconclusive; DT40 TDP1 no CPT: inconclusive

How did CCCCCCCCCCCCCC(=O)O[C@@H]1[C@@H](C)[C@@]2(O)[C@@H](C=C(CO)C[C@@]3(O)C(=O)C(C)=C[C@@H]23)C2C(C)(C)[C@@]21OC(C)=O (stereo partly specified) do in these assays?
TDP1 inh: 5%[56.1 µM]

Results for COc1cc2c(cc1OC)[C@@H]1C(=O)c3ccc(OC)c(CC=C(C)C)c3OC1CO2 (stereo partly specified) ?
TDP1 inh: 16%[56.1 µM]; TDP1 cell CPT: 2.9µM*; DT40 TDP1 no CPT: 1.6µM*
